Screening data from PubChem.
Only some compounds are listed: those with a hit (about 10% of all), similar ones and a draw of the others.
BAZ2B block – qHTS Assay for Inhibitors of BAZ2B; AlphaScreen BAZ2B-H3K14Ac peptide displacement; Potency, µM (top dose mostly 114 µM), without a hit: at the highest dose activity change, negative = inhibition, hits mostly inhibitors; 360,000 tested, 4.4% active; AID 504333, 2011; also: potency is read from the fitted curve at half-maximal effect; % is scaled to controls: 0 for no effect and ±100 for the full control effect; nearly all actives have a fitted effect of over 60% in size
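Protein-peptide AlphaScreen: BAZ2B 50 nM, b-H3K14Ac 50 nM, 1x PBS pH 7.4 + 0.01% Tween-20. Preincubation 30 min RT; cpd 30 min RT (top 110 uM); beads 20 min RT, light-protected.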
CtBP-E1A inh – qHTS Assay for Inhibitors of the CtBP/E1A Interaction; AlphaScreen GST-E1A/His-CtBP binding, 1536-well; hits give low values; activity change, % (concentration not given with the values); 340,000 tested, 0.49% active; AID 651724, 2012; in the data active = activity change below about -65%; inconclusive = mostly about -30% to -63%; also: % is scaled to controls: 0 for no effect and ±100 for the full control effect
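Protein mix (5X: 125 nM each GST-E1A, His-CtBP) was incubated with pinned compound 2 h at 37 deg C in dark, in 50 mM Tris pH 8.0 buffer with 300 mM NaCl. Glutathione donor and nickel acceptor beads followed; AlphaScreen signal read after 1 h.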
G9a inh – qHTS Assay for Inhibitors of Histone Lysine Methyltransferase G9a | Histone-lysine N-methyltransferase EHMT2 (Homo sapiens), Q96KQ7 | G9a H3K9 monomethylation, AlphaScreen, 2 h | Potency, µM (doses to about 102 µM), inactives show top-dose activity, negative = inhibition, actives largely listed as inhibitors | 350,000 tested, 8.8% active; also: potency is read from the fitted curve at half-maximal effect; % is scaled to controls: 0 for no effect and ±100 for the full control effect; nearly all actives have a fitted effect of over 75% in size
Target sequence (Q96KQ7 913-1193 limits assumed): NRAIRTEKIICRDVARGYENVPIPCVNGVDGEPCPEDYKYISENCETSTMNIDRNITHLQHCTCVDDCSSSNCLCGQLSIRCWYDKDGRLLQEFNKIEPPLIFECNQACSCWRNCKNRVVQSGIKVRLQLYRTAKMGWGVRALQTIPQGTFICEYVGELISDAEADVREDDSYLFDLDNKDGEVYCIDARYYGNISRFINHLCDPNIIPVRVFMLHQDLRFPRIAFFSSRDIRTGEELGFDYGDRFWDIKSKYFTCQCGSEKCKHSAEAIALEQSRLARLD
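Chemiluminescent proximity detection of H3K9 monomethylation, read after 10 min bead incubation in the dark. Reaction: 20 nM G9a, 500 nM biotin-H3K9 peptide, 20 uM SAM cofactor, 2 h, room temperature, following 15 min enzyme-compound preincubation.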
HP1b binding inh – HTS for Inhibitors of HP1-beta Chromodomain Interactions with Methylated Histone Tails; Potency, µM (doses to about 114 µM), for inactives: at the top dose activity change, negative = inhibition, actives largely listed as inhibitors; AlphaScreen HP1-beta / biotin-H3K9me3 peptide binding; AID 540317, 2011; Chromobox protein homolog 1 (Homo sapiens), P83916; 390,000 tested, 0.56% active; also: potency is read from the fitted curve at half-maximal effect; nearly all actives have a fitted effect of over 70% in size
Target sequence (P83916 whole entry, looked up): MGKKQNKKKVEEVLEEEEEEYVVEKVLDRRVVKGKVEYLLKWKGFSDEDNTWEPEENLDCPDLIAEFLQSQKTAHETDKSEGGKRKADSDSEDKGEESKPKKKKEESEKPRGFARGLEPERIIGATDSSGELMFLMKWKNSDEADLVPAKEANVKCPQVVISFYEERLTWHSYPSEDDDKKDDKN
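Compound inhibition of the preformed complex between 50 nM HP1-beta and 50 nM biotinylated H3K9me3 peptide was read by AlphaScreen. Buffer was PBS pH 7.4 with 0.01% Tween-20. Incubations ran 30 min at room temperature, with 10 ug/mL donor/acceptor beads.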
Six1-Eya2 inh – qHTS Assay for Inhibitors of the Six1/Eya2 Interaction; Homeobox protein SIX1 (Homo sapiens) + Protein phosphatase EYA2 (Homo sapiens), …; AlphaScreen GST-Six1/His-Eya2 binding, biochemical; hits give low values; activity change, % (test concentration not listed); 360,000 tested, 0.56% active; AID 651725, 2012; in the data active = activity change below about -65%; inconclusive = mostly about -30% to -63%; also: % is scaled to controls: 0 for no effect and ±100 for the full control effect
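Homogeneous AlphaScreen proximity assay pairing GST-Six1 with His-tagged Eya2 (added as 5X mix: 250 nM and 500 nM) in 50 mM Tris pH 8.0, 300 mM NaCl, 1 mM TCEP. Glutathione donor and nickel acceptor beads; 1 h, 37 °C, dark.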
JMJD2A Tudor – qHTS Assay for Inhibitors of JMJD2A-Tudor Domain | Lysine-specific demethylase 4A (Homo sapiens), O75164 | 390,000 tested, 4.4% active | AlphaScreen JMJD2A-Tudor / H3K4me3 peptide binding | Potency, µM (series often up to 114 µM), inactives show at the top dose activity change, negative = inhibition, hits mostly inhibitors | AID 504339, 2011; also: potency is read from the fitted curve at half-maximal effect; % is scaled to controls: 0 for no effect and ±100 for the full control effect; nearly all actives have a fitted effect of over 50% in size
The depositor's hits bear a star; ? = inconclusive; · = no result shown; ! = repeats disagree; [ ] = another dose, or the depositor's remark. Unless noted, calls follow the shape of the dose curve; as a rule, active = well fitted inhibition curve with a large enough effect; inconclusive = small, poorly fitted or top-dose-only effect; inactive = no such curve, though single readings can be large or run the other way.

SMILES	BAZ2B block	CtBP-E1A inh	G9a inh	HP1b binding inh	Six1-Eya2 inh	JMJD2A Tudor
Cc1cc(C)nc(SCCC(=O)N2CCOCC2)n1	-2%	5	?	55%	0	-3%
CC(C)Sc1nc(N2CCOCC2)c2c(c1C#N)CC(C)(C)N(C)C2	-8%	-3	-14%[12.7 µM]	-10%	-9	11µM*
N#Cc1cc2c(nc1SCc1ccccc1)CCC2	1%	-2	?	19%	9	-7%
S=c1oc(-c2ccncc2)nn1CCc1ccncc1	56µM*	-2	3%[12.7 µM]	40%	1	-19%
O=C(Nc1cccc(Cl)c1)Nc1ccccc1OCc1cc(=O)n2ccccc2n1	3%	·	2%[59 µM]	12%[57 µM]	·	-15%
C(=Nc1cccc2c(N=Cc3ccco3)cccc12)c1ccco1	28µM*	·	40µM*	-5%	3	-32%
CCCCC(=O)Nc1ccccc1C(=O)OCc1cc(=O)n2nc(C3CCCCC3)sc2n1	-12%	·	16%[59 µM]	17%	·	-12%
COC(=O)c1c(-c2cccs2)csc1NC(=O)c1ccc(Br)cc1	-7%	·	1.6µM*	6%	·	-11%
Cc1ccn2c(Nc3ccc(F)cc3)c(-c3ccccn3)nc2c1	14µM*	·	-48%[59 µM]	-14%	·	25µM*
COc1ccc(OC)c(S(=O)(=O)NCC(c2ccc(N(C)C)cc2)N2CCOCC2)c1 (stereo not drawn)	-19%	·	1%[12.7 µM]	8%	·	-23%
O=C(O)c1cc2n(n1)CCN(Cc1ccccc1Cl)C2=O	?	·	50µM*	30%	-1	-4%[11.4 µM]
CN(C)C=Nc1ccccc1C1C=NNC1=O (stereo not drawn)	-35%	·	40µM*	·	·	·
Cc1ccc(C(=O)Nc2ccc3c(c2)N(C)C(=O)c2ccccc2S3)cc1F	-7%	·	3%[59 µM]	22%	·	-27%
O=c1oc2ccccc2n1CCn1c2ccccc2c2nc3ccccc3nc21	0%	11	20µM*	51%	1	-19%
Cc1ccc(C(=O)N/C(=C\c2cn(S(=O)(=O)N(C)C)c3ccccc23)C(=O)NCCCn2ccnc2)cc1	?	-16	-6%	50µM*!	-14	?
Cc1cccc(-n2c(=S)[nH]c3c(oc4ccccc43)c2=O)c1	-6%	3	13µM*	26%	-1	-1%
CNC(=O)c1c(O)c2cccc3c2n(c1=O)CC3	·	0	·	20%	-4	8%
CSc1ccccc1C(=O)Nc1cccc([N+](=O)[O-])c1	?	0	?	8%	0	-31%
COc1ccc(/C=N/Nc2cc(N3CCOCC3)ncn2)c(OC)c1	5%	?	·	46%	-1	-16%
COc1ccc(N2CCN(C(=O)C3Cc4ccccc4CN3C(=O)c3ccccc3)CC2)cc1 (stereo not drawn)	?	-9	50µM*	-12%	-4	-35%
CCOC(=O)N1CCN(C(=O)c2ccc3c(=O)n(-c4ccc(OC)cc4OC)c(=S)[nH]c3c2)CC1	4%	5	?	73%	2	-33%
COc1ccc(S(=O)(=O)N2CCN3CCCC3C2)cc1 (stereo not drawn)	11%	5	11%	28%	2	1%
COc1cc(CNc2ccccc2SC)cc(OC)c1OC	-33%	-24	11µM*	13%	-8	?
Cc1ccc(C)c(CN2CCN(c3ncccn3)CC2)c1	?	-6	·	?	9	20µM*
CC(C)c1ccc(C2N3CC4(C)CN2CC(c2ccccc2)(C3)C4=O)cc1 (stereo not drawn)	-4%	·	-37%[59 µM]	14%	·	-19%
SMILES	BAZ2B block	CtBP-E1A inh	G9a inh	HP1b binding inh	Six1-Eya2 inh	JMJD2A Tudor
CCCn1ccc2c(OCC(=O)Nc3cc(C)ccc3C)cccc2c1=O	7%	·	0%[59 µM]	54%	·	-9%
Cc1c(NC(=O)c2sc3ccccc3c2Cl)cccc1-c1nc2ccccc2o1	1%	·	3%[59 µM]	-7%	·	-21%
COc1cc2c(cc1OC)CN(c1nc(-c3cccnc3)nc3ccccc13)CC2	40µM*	?	50µM*	-19%	?	?
O=C1NC(=S)S/C1=C\c1ccc(SCc2ccco2)o1	18µM*	-11	10µM*	11µM*	?	6.3µM*
Cc1ccccc1-n1nc(CO)c(C(=O)NCC(c2ccccc2)c2ccccc2)n1	12%	·	20%[59 µM]	63%	·	3%
COc1cc(C2C(C(=O)Nc3ccccc3C)=C(C)Nc3ncnn32)ccc1OCC(N)=O (stereo not drawn)	4%	·	4%[59 µM]	9%[57 µM]	·	-8%
O=[N+]([O-])c1ccc(NNC(=S)Nc2ccccc2)cc1	50µM*	-11	?	56µM*	?	50µM*
CCOC(=O)COn1c(=O)c(=O)n(O)c2ccccc21	-5%	12	45µM*	5%	-1	50µM*
CN(C)c1ccc(/C=N/NC(=O)CNC(=O)c2ccc3c(c2)OCCO3)cc1	-32%	-12	?	29%	-5	-26%
O=C(c1ccccc1)N1CCN(Cc2ccccc2Br)CC1	50µM*	-2	?	?	-1	5µM*
Cc1cccc(-c2n[nH]c(=S)n2/N=C/c2ccc(C)o2)c1	-31%	4	2µM*	-33%	-7	7.9µM*
CCN(CC)CCCN1C(=O)C(O)=C(C(=O)c2sc(C)nc2C)C1c1ccc(C)o1 (stereo not drawn)	-22%	·	-17%[59 µM]	·	·	·
CN1CCN(CCCCOc2ccccc2C=O)CC1	22µM*	-6	·	?	-18	4µM*
CCN(CC)c1ccc(C(=S)N2CCN(c3ccccc3)CC2)cc1	10µM*	-10	11µM*	?	-15	-17%[11.4 µM]
CC(C(=O)NC1C=CS(=O)(=O)C1)N1C(=O)/C(=C\c2ccccc2)SC1=S (stereo not drawn)	?	·	·	20%	-2	1%
O=C(O)c1ccc(NS(=O)(=O)c2cc(Cl)ccc2Cl)cc1	-20%	6	-5%	47%	1	1%
O=C(N(c1ccccn1)c1ccccn1)C12CC3CC(CC(C3)C1)C2	1%	16	79µM*	10%	6	-16%
